Source: article PMC5540273 (PLoS ONE, 2017)

Assays:
Settings in all cases: concentration: 1 μM, replicates: in singlicate; n = 1
[1] = system: T1, TIE2
T1 construct: gene TEK

[2] = system: TLK1
[3] = system: TLK2
[4] = system: TNIK
[5] = system: TNK1
[6] = system: TNK2
[7] = system: TNNI3K
[8] = system: T2, TRKA
T2 construct: gene NTRK1

[9] = system: TRKB
[10] = system: T3, TRKC
T3 construct: gene NTRK3

[11] = system: TRPM6
[12] = system: TSSK1B
[13] = system: TSSK3
[14] = system: TTK
[15] = system: TXK
[16] = system: TYK2(JH1domain-catalytic)
[17] = system: TYK2(JH2domain-pseudokinase)
[18] = system: TYRO3
[19] = system: ULK1
[20] = system: ULK2
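Note: KINOMEscan kinase panel screen.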

Row | SMILES | %Inh [1] [%] | %Inh [2] [%] | %Inh [3] [%] | %Inh [4] [%] | %Inh [5] [%] | %Inh [6] [%] | %Inh [7] [%] | %Inh [8] [%] | %Inh [9] [%] | %Inh [10] [%] | %Inh [11] [%] | %Inh [12] [%] | %Inh [13] [%] | %Inh [14] [%] | %Inh [15] [%] | %Inh [16] [%] | %Inh [17] [%] | %Inh [18] [%] | %Inh [19] [%] | %Inh [20] [%]
1 | CN(C)c1cc(-c2ccc3c(N)n[nH]c3c2)nc(N)n1 [GSK2219329] | 0 | 9 | 0 | 0 | 0 | 1 | 0 | 0 | 0 | 0 | 13 | 0 | 6 | 0 | 97.2 | 14 | 25 | 0 | 0 | 0
2 | CCC(=O)c1c(-c2ccccc2)c2cc(Cl)ccc2c(=O)n1Cc1cc(S(C)(=O)=O)n(CCC(C)(C)O)n1 | 5 | 1 | 0 | 2 | 28 | 0 | 13 | 0 | 0 | 31 | 18 | 0 | 1 | 4 | 18 | 0 | 6 | 0 | 0 | 7
3 | CCS(=O)c1ccc(-c2coc3ccc(-c4nnc(C)o4)cc23)cc1 (stereo not drawn) | 10 | 17 | 0 | 12 | 0 | 3 | 0 | 28 | 5 | 5 | 0 | 0 | 0 | 14 | 0 | 21 | 11 | 0 | 0 | 4
4 | Cc1ccc(Oc2ccc(Nc3ncnc4cc[nH]c34)cc2C)cn1 | 13 | 6 | 12 | 0 | 0 | 12 | 3 | 42 | 14 | 17 | 0 | 5 | 0 | 31 | 6 | 22 | 15 | 3 | 11 | 0
5 | Cc1cccc(-c2cc(-c3c[nH]nc3-c3ccccn3)ccn2)c1 [GW679395] | 0 | 0 | 0 | 59 | 0 | 4 | 9 | 0 | 13 | 20 | 0 | 24 | 0 | 23 | 0 | 9 | 27 | 0 | 0 | 0
6 | COc1cc2ncn(-c3cc(OCc4ccncc4Br)c(C(N)=O)s3)c2cc1OC [GW854278] | 6 | 18 | 0 | 39 | 33 | 0 | 18 | 0 | 0 | 7 | 0 | 0 | 0 | 0 | 21 | 0 | 5 | 11 | 2 | 0
7 | CCC(=O)c1c(-c2ccccc2)c2cc(Cl)ccc2c(=O)n1Cc1cc(S(C)(=O)=O)n(CC(F)F)n1 | 2 | 0 | 0 | 0 | 0 | 0 | 0 | 0 | 0 | 1 | 10 | 0 | 0 | 0 | 6 | 0 | 0 | 0 | 0 | 0
8 | Fc1cccc(CSc2nnc(-c3ccc4c(c3)CCO4)o2)c1 | 7 | 0 | 12 | 0 | 0 | 8 | 6 | 3 | 0 | 28 | 0 | 0 | 2 | 2 | 0 | 4 | 12 | 0 | 0 | 9
9 | COC(=O)c1c(-c2ccccc2)c2cc(C)ccc2c(=O)n1Cc1ccccc1 | 0 | 9 | 0 | 0 | 0 | 0 | 0 | 0 | 0 | 0 | 0 | 0 | 0 | 5 | 0 | 0 | 0 | 0 | 0 | 0
10 | COc1ccc(CNC(=O)NC2CCN(c3ccnc(Nc4ccc(F)cc4)n3)C2)cc1 (stereo not drawn) [GSK1379706] | 2 | 26 | 16 | 0 | 0 | 10 | 10 | 54 | 26 | 44 | 4 | 0 | 21 | 21 | 0 | 27 | 23 | 0 | 0 | 0
11 | COc1ccc(-c2coc3ccc(-c4nnc(SCc5cccc(C#N)c5)o4)cc23)cc1 | 5 | 25 | 0 | 21 | 10 | 0 | 20 | 17 | 0 | 3 | 0 | 0 | 0 | 6 | 2 | 10 | 0 | 0 | 0 | 5
12 | COc1cccc(-n2cnc3c(N)ncnc32)c1 [SKF-97416] | 0 | 2 | 19 | 15 | 0 | 0 | 0 | 45 | 48 | 33 | 65 | 0 | 21 | 44 | 11 | 83 | 40 | 0 | 45 | 39
13 | O=C(Nc1n[nH]c2nc(-c3ccccc3)c(Cl)cc12)C1CC1 [SB-734909] | 15 | 0 | 6 | 8 | 0 | 0 | 0 | 0 | 0 | 0 | 29 | 0 | 0 | 0 | 4 | 25 | 16 | 0 | 22 | 20
14 | CN1C(=O)C(Nc2ccccc2)=C(c2ccccc2)C1=O [SB-300079] | 0 | 3 | 41 | 7 | 0 | 0 | 0 | 0 | 9 | 11 | 0 | 0 | 0 | 0 | 0 | 0 | 17 | 0 | 6 | 12
15 | COc1cc(OC)cc(-c2cc3cnc(N)nc3nc2NC(=O)NC(C)(C)C)c1 | 18 | 0 | 0 | 0 | 14 | 100 | 0 | 0 | 0 | 0 | 0 | 9 | 0 | 0 | 19 | 0 | 3 | 100 | 0 | 0
16 | CCC(=O)c1c(-c2ccccc2)c2cc(Cl)ccc2c(=O)n1Cc1ccc(C(=O)O)cc1 | 0 | 0 | 0 | 0 | 0 | 0 | 0 | 0 | 0 | 0 | 0 | 0 | 0 | 0 | 0 | 0 | 0 | 0 | 0 | 2
17 | CCc1ccc(-c2ccc3c(c2)-c2nn(C)cc2S(=O)(=O)N3C)cc1 | 0 | 35 | 0 | 38 | 14 | 0 | 0 | 0 | 0 | 0 | 0 | 0 | 0 | 0 | 0 | 0 | 0 | 0 | 0 | 0
18 | CCn1c(-c2ccoc2)nc2cnccc21 [SB-733887] | 7 | 0 | 0 | 0 | 0 | 3 | 11 | 0 | 41 | 13 | 52 | 0 | 6 | 0 | 28 | 27 | 50 | 0 | 29 | 4
19 | C[C@@H]1CC[C@H](C(=O)NC2CCCCC2)CN1c1cc(-c2ccc3c(N)n[nH]c3c2)nc(N)n1 [GSK2291363] | 0 | 5 | 0 | 8 | 0 | 18 | 5 | 9 | 0 | 0 | 16 | 31 | 31 | 16 | 6 | 0 | 23 | 0 | 6 | 0
20 | Cl.NS(=O)(=O)c1cccc(Nc2cc(-c3ccc(F)cc3)n[nH]2)c1 [GW824645] | 2 | 0 | 0 | 45 | 0 | 0 | 0 | 40 | 44 | 31 | 0 | 0 | 0 | 0 | 0 | 0 | 9 | 0 | 15 | 47
21 | Cc1cccc(-c2nc(Nc3ccc4c(cnn4C)c3)c3ccccc3n2)n1 [GW876731] | 27 | 0 | 11 | 0 | 43 | 0 | 0 | 44 | 0 | 0 | 0 | 3 | 0 | 0 | 10 | 20 | 39 | 5 | 8 | 13
